Assay [1] relates to Human papillomavirus type 1a protein E7 (residues 44-93). Kind of assay: small molecules binding HPV E7 44-93 – biochemical, small-molecule microarray, residues 44-93, 635 nm fluorescence, primary screen (AID 1108).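 Further: E7 fragment applied at 1 µg/mL in TBST for 1 h at 4 C; score combines spot fluorescence with its signal to noise ratio.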 Particulars: fluorescence 635 nm, higher = more signal.
Assay [2] can be described thus: hepatitis C replication reporter changes, two-sided – Huh7 cells, luciferase reporter, HCV replication inhibitor project, primary screen (AID 1109).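 Further: huh7 hepatoma cells harbouring a luciferase neomycin HCV replicon reporter; luciferase luminescence as measure of HCV replicon replication; test concentration not given here.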 Particulars: Huh7 HCV replicon luciferase reporter, 48 h; higher = more signal.
Assay [3] addresses Left-right determination factor 2 (Homo sapiens) (UniProt O00292). Kind of assay: small molecules binding LEFTY2 protein – biochemical, small-molecule microarray, 635 nm fluorescence scan, primary screen (AID 1110). To be noted: higher = more signal.
Assay [4] addresses Calmodulin-1 (Homo sapiens) (UniProt P0DP23). The experiment in a line: small molecules binding calmodulin-1 with EGTA – biochemical, small-molecule microarray, Cy5-labelled CALM1, profiling panel (AID 1111).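 Further: labelled calmodulin applied in Tris saline Tween buffer holding calcium plus EGTA and DTT.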 Particulars: Cy5-CALM1 binding fluorescence, higher = more signal.
For assay [5] the target is unchanged. Kind of assay: small molecules binding Ca-loaded calmodulin-1 – biochemical, small-molecule microarray, Cy5-labelled CALM1, plus calcium, artefact control for SMM control-protein annotation, profiling panel (AID 1112).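 Further: score merges spot fluorescence with signal to noise from triplicate slides.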 To be noted: Cy5-CALM1 binding fluorescence, higher = more signal.
Assay [6] in a line: probe aWnt5a binding to arrayed compounds – biochemical, biotinylated probe, 635/667 nm fluorescence, primary screen (AID 1113).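 Further: score merges 667 nm fluorescence intensity with signal-to-noise per printed feature.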 Particulars: small-molecule microarray, higher = more signal.
Assay [7] is described as follows: probe aShh binding to arrayed compounds – biochemical, biotinylated probe, 635/667 nm fluorescence, primary screen (AID 1114).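 Further: probe is biotin-labelled aShh protein from a stem cell growth factor screen; measures binding of labelled protein to compounds printed on the slide; score merges feature fluorescence at 667 nm with signal-to-noise.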 To be noted: small-molecule microarray, higher = more signal.
Assay [8] in a line: probe aNog binding to arrayed compounds – biochemical, biotinylated probe, 635/667 nm fluorescence, primary screen (AID 1115).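 Further: probe is biotinylated aNog protein used at 0.15 µg/mL for 1 h at 4 C; z-score combines 667 nm fluorescence of each spot with its signal to noise.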 Particulars: small-molecule microarray, higher = more signal.
Assay [9] concerns the target Torsin-1A-interacting protein 1 (Homo sapiens) (UniProt Q5JTV8). Kind of assay: compound microarray binding of lysate hLAP1 – cell lysate, small-molecule microarray, COS7 lysate, 635/667 nm fluorescence, primary screen (AID 1116). Particulars: 635 nm fluorescence, higher = more signal.
Assay [10] concerns the target Alpha-bungarotoxin (Bungarus multicinctus) (UniProt P60615). The experiment in a line: compounds binding labelled alpha-BTX control protein – biochemical, small-molecule microarray, Alexa647 label, 635/667 nm fluorescence, artefact control for SMM control protein annotation, profiling panel (AID 1117). Particulars: alpha-BTX-A647 binding fluorescence, higher = more signal.

The target in the next assay is Albumin (Bos taurus) (UniProt P02769). The experiment in a line: compounds binding labelled BSA control protein – biochemical, small-molecule microarray, Alexa647 label, 635/667 nm fluorescence, artefact control for SMM control protein annotation, profiling panel (AID 1118).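 Further: score merges 667 nm emission intensity and signal-to-noise per printed compound spot.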 Particulars: BSA-A647 binding, fluorescence 635 nm, higher = more signal.
Albumin (Bos taurus), sequence (P02769 whole entry, looked up): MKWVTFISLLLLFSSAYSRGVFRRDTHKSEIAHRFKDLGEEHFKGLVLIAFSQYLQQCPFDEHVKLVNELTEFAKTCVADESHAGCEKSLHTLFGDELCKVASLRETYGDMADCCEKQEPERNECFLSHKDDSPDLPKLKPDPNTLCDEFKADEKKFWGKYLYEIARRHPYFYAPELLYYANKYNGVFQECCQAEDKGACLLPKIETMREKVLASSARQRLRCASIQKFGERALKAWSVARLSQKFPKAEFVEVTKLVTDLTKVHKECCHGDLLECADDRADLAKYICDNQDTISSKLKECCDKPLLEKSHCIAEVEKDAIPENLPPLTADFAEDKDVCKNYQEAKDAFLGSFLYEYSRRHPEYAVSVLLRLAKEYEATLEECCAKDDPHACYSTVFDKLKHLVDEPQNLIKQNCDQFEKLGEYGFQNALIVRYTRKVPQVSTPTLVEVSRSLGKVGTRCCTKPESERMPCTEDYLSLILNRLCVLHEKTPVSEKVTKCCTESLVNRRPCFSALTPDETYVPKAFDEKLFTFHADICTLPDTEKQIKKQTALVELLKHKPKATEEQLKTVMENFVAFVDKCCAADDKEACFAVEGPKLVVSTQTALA
The nature of assay [11]: probe aXIP binding to arrayed compounds – biochemical, NeuroSMM set, 635/667 nm fluorescence, primary screen (AID 1119).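 Further: probe is the protein aXip251-270 applied at 1 µg/mL to compound-printed slides; binding of probe to printed compounds measured as 667 nm fluorescence plus signal to noise.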 To be noted: small-molecule microarray, higher = more signal, called active from +8 up or from −8 down.
Assay [12] is described as follows: probe aNOTCH3 binding on compound microarray – biochemical, small-molecule microarray, 635/667 nm fluorescence, primary screen (AID 1120).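 Further: probe is a biotin-tagged antibody raised against NOTCH3 rather than NOTCH3 protein; score merges spot fluorescence near 667 nm with spot signal to noise.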 Particulars: higher = more signal.
Assay [13] can be described thus: probe aNOTCH2 binding on compound microarray – biochemical, small-molecule microarray, 635/667 nm fluorescence, primary screen (AID 1121).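 Further: score merges feature fluorescence read at 667 nm with its signal to noise.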 To be noted: higher = more signal.
In assay [14] the target is Carbonic anhydrase 2 (Homo sapiens) (UniProt P00918). The experiment in a line: compounds binding carbonic anhydrase 2 – biochemical, small-molecule microarray, Alexa647-labelled CAII, profiling panel (AID 1122). Particulars: CAII-A647 binding fluorescence, higher = more signal.
A short description of assay [15]: COS7 lysate on small-molecule microarray, probe aHis, 635 nm (AID 1123).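 Further: z-score combines 667nm fluorescence intensity with signal-to-noise per printed compound spot.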 Particulars: COS7 cell lysate, fluorescence, higher = more signal.
The nature of assay [16]: probe aLAP1 signal on lysate-treated microarray – cell lysate, small-molecule microarray, COS7 lysate, primary screen (AID 1124).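 Further: lysate comes from COS7 cells expressing LAP1 and is applied at 0.3 µg/mL; score merges spot fluorescence near 667 nm with signal-to-noise over triplicate slides.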 To be noted: probe aLAP1, fluorescence, higher = more signal.
A further assay concerns Sam68 (KHDRBS1). Kind of assay: compounds binding KHDRBS1 protein – biochemical, small-molecule microarray, 635 nm fluorescence, primary screen (AID 1125).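 Further: score merges 667 nm channel intensity with signal to noise over triplicate slides.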 To be noted: higher = more signal.
Assay [17] has as its system Chordin-like protein 2 (CHRDL2). The experiment in a line: compounds binding chordin-like 2 – biochemical, small-molecule microarray, 635 nm fluorescence, primary screen (AID 1126).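 Further: printed compound slides probed with Chrdl2 protein at 4 µg/mL for 1 h at 4 C; score merges 667 nm emission intensity with signal to noise over three replicate slides.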 Particulars: fluorescence 635 nm, higher = more signal.
Assay [18] has as its target Concanavalin-A (Canavalia ensiformis) (UniProt P02866). The experiment in a line: compounds binding concanavalin A lectin – biochemical, small-molecule microarray, Alexa647 label, 635 nm, artefact control for SMM control protein annotation, primary screen (AID 1127).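 Further: z combines 667 nm emission intensity with signal-to-noise across three replicate slides.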 To be noted: ConA-A647 binding fluorescence, higher = more signal.

Activity calls are given as the source filed them.

Torsin-1A-interacting protein 1 (Homo sapiens), sequence (Q5JTV8 whole entry, looked up): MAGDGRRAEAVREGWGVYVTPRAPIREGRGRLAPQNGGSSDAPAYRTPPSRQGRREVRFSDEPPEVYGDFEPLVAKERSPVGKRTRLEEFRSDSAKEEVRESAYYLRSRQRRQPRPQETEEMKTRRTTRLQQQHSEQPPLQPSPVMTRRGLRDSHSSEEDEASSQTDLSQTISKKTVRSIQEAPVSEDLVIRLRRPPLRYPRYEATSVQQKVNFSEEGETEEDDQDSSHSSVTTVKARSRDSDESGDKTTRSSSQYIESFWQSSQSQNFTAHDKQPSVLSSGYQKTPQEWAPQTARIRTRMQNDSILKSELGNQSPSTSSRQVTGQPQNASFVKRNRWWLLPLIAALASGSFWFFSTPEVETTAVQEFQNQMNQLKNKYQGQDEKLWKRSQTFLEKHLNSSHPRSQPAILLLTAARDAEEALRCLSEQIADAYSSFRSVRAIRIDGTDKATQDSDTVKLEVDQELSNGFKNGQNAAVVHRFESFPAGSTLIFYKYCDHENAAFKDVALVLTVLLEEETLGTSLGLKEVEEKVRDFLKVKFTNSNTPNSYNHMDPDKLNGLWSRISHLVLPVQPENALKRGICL
Alpha-bungarotoxin (Bungarus multicinctus), sequence (P60615 whole entry, looked up): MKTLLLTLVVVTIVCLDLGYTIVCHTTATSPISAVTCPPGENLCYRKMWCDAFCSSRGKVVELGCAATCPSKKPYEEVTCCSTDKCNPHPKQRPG
Concanavalin-A (Canavalia ensiformis), sequence (P02866 whole entry, looked up): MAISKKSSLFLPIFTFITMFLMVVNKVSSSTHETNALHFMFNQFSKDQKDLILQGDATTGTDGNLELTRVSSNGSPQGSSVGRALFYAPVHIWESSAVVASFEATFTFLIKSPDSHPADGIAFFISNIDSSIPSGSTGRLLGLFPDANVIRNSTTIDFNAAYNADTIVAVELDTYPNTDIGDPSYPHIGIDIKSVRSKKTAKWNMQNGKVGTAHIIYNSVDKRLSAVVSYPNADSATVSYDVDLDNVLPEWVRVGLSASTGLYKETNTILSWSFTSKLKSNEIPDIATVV
Left-right determination factor 2 (Homo sapiens), sequence (O00292 whole entry, looked up): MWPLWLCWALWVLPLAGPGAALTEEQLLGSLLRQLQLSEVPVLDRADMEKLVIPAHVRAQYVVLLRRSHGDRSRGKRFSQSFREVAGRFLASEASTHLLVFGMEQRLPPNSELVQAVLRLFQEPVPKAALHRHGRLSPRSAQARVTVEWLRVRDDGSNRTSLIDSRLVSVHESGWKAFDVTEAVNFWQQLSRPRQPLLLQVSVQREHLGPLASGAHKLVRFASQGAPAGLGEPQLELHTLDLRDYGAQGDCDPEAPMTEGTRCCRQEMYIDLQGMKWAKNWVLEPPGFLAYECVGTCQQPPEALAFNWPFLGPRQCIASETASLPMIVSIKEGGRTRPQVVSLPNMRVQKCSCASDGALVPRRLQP

For `CN1C(=O)C2C=CC(C(O)C3CC=CCC3)N(Nc3ccccc3)C2C1=O` (stereo not given), the composite z-score was 1.24 in assay [1]; 0.76 in [3]; 1.55 in [4]; 0.129 in assay [5]; -0.0792 in assay [6]; -0.0289 in assay [7]. In addition, the composite z-score in assay [8] was 0.897; in [9] it was 0.764; in [10] it was 1.58; with Albumin (Bos taurus), 0.598; in assay [12], 0.351; in assay [13], 0.0697. Further, the composite z-score was 0.715 in assay [14]; 2.75 in [15]; -0.147 in assay [16]; 1.3 in the assay with Sam68 (KHDRBS1); 0.912 in assay [17]; 0.955 in assay [18]. The compound further came in with a z-score in assay [2] of -0.556. In addition, the composite Z-score in assay [11] is -0.442 (inactive).

For `CCCCCCc1nc(C2CC2)c(C)c2c1[Si](C(C)C)(C(C)C)OC2`, the composite z-score in [1] is -0.497; in [3], -0.127; in assay [4], -0.682; in assay [5], -0.111; in assay [6], -0.124; in [7] it was -0.0146. For the same compound, the composite z-score in [8] was -0.353; in assay [9], -0.147; in [10], 0.342; with Albumin (Bos taurus), -1.57; in assay [12] it was -0.0647; in assay [13] it was -0.0942. Also, the composite z-score in [14] was -0.364; in [15] it was -0.641; in assay [16], -0.35; with Sam68 (KHDRBS1), -1.28; in assay [17], 0.63; in assay [18], -0.693. The z-score in assay [2] stood at 0.127. In addition, in [11], the composite Z-score is 0.485 (inactive).

Take `COc1ccc(CCN2C(=O)[C@@]3(c4ccc([N+](=O)[O-])cc4)CC(=O)N(CC45CC6CC(CC(C6)C4)C5)[C@@H]3c3ccc(CO)cc32)cc1`: the composite z-score in assay [1] is -0.047; in [3], 0.16; in [4], 0.207; in assay [5] it was -0.474; in assay [6], -0.0101; in assay [7], -0.181. Besides, the composite z-score in assay [8] is -0.476; in assay [9], 0.352; in [10], 0.119; with Albumin (Bos taurus), -0.181; in assay [12], 0.323; in assay [13], 0.0437. The composite z-score is 0.446 in assay [14]; 1.38 in assay [15]; -0.415 in assay [16]; 0.644 with Sam68 (KHDRBS1); 0.569 in assay [17]; 0.402 in [18]. This compound also gave a z-score in [2] of -0.673. The composite Z-score in assay [11] was 0.653 (inactive).

On to `COC(=O)C(CC#Cc1ccc2c(c1)[C@]1(C(=O)N2)[C@H](C(=O)N2CCCCCCC2)[C@H]2C(=O)O[C@H](c3ccccc3)[C@H](c3ccccc3)N2[C@@H]1c1ccc(O)cc1)C(=O)OC`, for which the composite z-score is -1.26 in [1]; -0.537 in [3]; -0.433 in [4]; -0.236 in assay [5]; -0.125 in [6]; -0.0769 in assay [7]. The composite z-score in [8] is -0.411; in assay [9], -0.723; in [10], -0.715; with Albumin (Bos taurus), -0.264; in [12], -0.379; in [13] it was -0.0829. In addition, the composite z-score in [14] is -0.59; in assay [15], -0.437; in assay [16], 0.39; in the assay with Sam68 (KHDRBS1) it was -0.92; in assay [17], -1.32; in assay [18], 0.266. In assay [2], the z-score was -0.789. The composite Z-score in [11] was 0.448 (inactive).

In the case of `O=C(NCC(F)(F)F)[C@@H]1c2ccccc2C(=O)N(Cc2ccccc2Cl)[C@H]1c1ccc(CO)cc1`, the composite z-score in [1] is -0.804; in assay [3] it was -1.44; in assay [4], -0.483; in [5] it was -0.135; in [6] it was -0.147; in [7], 0.245. In addition, the composite z-score is -0.0689 in assay [8]; -1.19 in assay [9]; -1.18 in [10]; -0.288 with Albumin (Bos taurus); -0.48 in assay [12]; -0.182 in assay [13]. In addition, the composite z-score is 0.761 in assay [14]; 0.546 in [15]; 1.03 in assay [16]; -1.35 in the assay on Sam68 (KHDRBS1); -0.584 in assay [17]; -0.907 in assay [18]. Also, the z-score in assay [2] was -1.03. The composite Z-score in assay [11] is -0.152 (inactive).

Turning to `O=C1O[C@H](c2ccccc2)[C@H](c2ccccc2)N2[C@H]1[C@@H](C(=O)Nc1nc3ccccc3s1)[C@]1(C(=O)Nc3ccc(C#CC4(O)CCCCCC4)cc31)[C@H]2c1ccc(O)cc1`, the composite z-score in [1] was 1.38; in [3], 0.596; in assay [4] it was 1.94; in assay [5], 0.597; in [6] it was -0.0125; in [7], -0.203. Further, the composite z-score was -0.387 in assay [8]; 1.58 in [9]; 2.17 in assay [10]; 0.934 with Albumin (Bos taurus); 0.116 in assay [12]; -0.0283 in assay [13]. The composite z-score in assay [14] came to 0.415; in assay [15] it was 2.53; in assay [16] it was 0.797; in the assay with Sam68 (KHDRBS1), 1.3; in assay [17], 0.528; in [18] it was 1.14. For the same compound, in [2], the z-score is -0.733. Further, the composite Z-score in assay [11] is 0.928 (inactive).

For the origin of these results see PubChem BioAssay.
